Screening results from PubChem BioAssay.
GRIN3A LBD mod: NR3A (human) ligand-binding domain modulation. Tm shift relative to glycine control, % at 25 µM. NR3A LBD differential scanning fluorimetry, Tm shift; 0% = protein alone, 100% = glycine-bound protein. 340,000 compounds, 2.5% hits;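 active means melting temperature shift of at least 10% of the positive control shift, at one fixed dose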
SKN-1 inh: inhibitors of C. elegans SKN-1. 360,000 compounds, 0.49% hits. inhibition, % at 21.8 µM. C. elegans VP596 Pgst-4::GFP/RFP ratio, acrylamide-induced, 24 h;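 active means interference check ratio from 0.5 to 1.5 plus GFP to RFP signal ratio inhibition reaching or exceeding a fixed threshold, cut at about 30% in these data, passing the limit was not always enough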
SMARCA2 act: activators of SMARCA2 function. 370,000 compounds, 1% hits. activation, % at 9.1 µM. MG213 cells, MMTV-luciferase reporter, dexamethasone, overnight; in the data active means activation above about 7.8%;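 further: 0% = vehicle wells and 100% = reference activator wells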
esBAF inh: inhibitors of esBAF chromatin remodeling in mouse ES cells | Bmi1-luciferase knock-in reporter, 24 h; 100% = twice the neutral-well signal | reporter increase, % at 12.5 µM | 350,000 compounds, 2% hits; in the data active means activation above about 40%; inconclusive means no clear call, values can overlap the other calls;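 further: 0% = median of the plate's neutral control wells and 100% = double that signal; a rise in the Bmi1 reporter signal indicates esBAF inhibition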
Vif inh: blocks HIV Vif function. inhibition, % at 7.49 µM. HEK293T cells, Vif self-association by quenched fluorescence, imaging, 24 h. 340,000 compounds, 0.35% hits; in the data active means inhibition above about 50%, passing the limit was not always enough; inconclusive means no clear call, values can overlap the other calls; inactive means below about 31%
NadD inh: inhibitors of Staphylococcus aureus NadD. 360,000 compounds, 0.78% hits. purified NadD enzyme, colorimetric absorbance read-out. inhibition, % at 20 µM; in the data active means inhibition above about 26%
* hit, by the source's call; u = inconclusive; x = no result given. Hits are enriched below; roughly 5.2% of the tested compounds scored in any of these assays.

SMILES | GRIN3A LBD mod | SKN-1 inh | SMARCA2 act | esBAF inh | Vif inh | NadD inh
CC1CCc2c(C(=O)Nc3nccs3)csc2C1 (stereo not given) | -2 | 37* | 7 | 58* | -6 | -1
O=C(N/N=C\c1ccc(-c2ccc([N+](=O)[O-])cc2)o1)c1ccc2c(c1)OCO2 | 31* | 5 | -1 | x | -3 | 17
CC(C)CN(CC(C)C)C(=O)c1cc2c(=O)n3ccccc3nc2s1 | -4 | -2 | 0 | 1 | -5 | 0
O=C(Nc1ccc(Cl)cn1)Nc1ccccc1Cl | 0 | 4 | 5 | 35* | 1 | 2
O=C(NCCO)c1cccc(-c2cc(Nc3ccc(OC(F)(F)F)cc3)ncn2)c1 | x | x | -6 | x | x | x
CC(=O)c1cccc(OCc2cc(C(=O)NCc3nc(C)c(C)s3)no2)c1 | 10 | -5 | 6 | 48* | 2 | -6
COc1ccc(S(=O)(=O)N(C)C[C@H]2Oc3c(NS(C)(=O)=O)cccc3C(=O)N([C@H](C)CO)C[C@H]2C)cc1 | x | x | x | 2 | x | x
COCCNC(=O)C[C@@H]1C[C@H]2c3cc(NC(=O)COC)ccc3O[C@H]2[C@H](CO)O1 | x | x | x | -3 | x | x
CCCCn1c(O)c(N=Nc2ccccc2O)c2ccccc21 | 1 | -11 | 0 | 2 | 145* | 11
CN(C)CCn1c(NC(=O)c2ccc(Cl)cc2)nc2ccccc21 | 1 | 7 | 8 | 56* | -1 | -3
Cc1ccc(-c2nc3ccc(Br)cn3c2Cc2cccc(Cl)c2)cc1 | x | 34 | 3 | 43* | x | 8
C[C@H]1CN([C@@H](C)CO)C(=O)Cc2cc(NC(=O)C3CCCCC3)ccc2O[C@H]1CN(C)C(=O)Nc1ccccc1 | x | x | x | 4 | x | x
O=C(Nc1ccc(S(=O)(=O)Nc2cnc3ccccc3n2)cc1)c1ccc(Cl)c([N+](=O)[O-])c1 | 24* | 1 | -3 | 0 | 13 | -3
COc1ccc(CNC(=O)C[C@@H]2CC[C@@H]3[C@@H](COc4ccc(NC(=O)C5CC5)cc4C(=O)N3C)O2)cc1 | x | x | x | -7 | x | x
C[C@@H]1CN([C@H](C)CO)C(=O)c2cc(NC(=O)C3CCCCC3)ccc2O[C@@H]1CN(C)C | x | x | x | 1 | x | x
CCN(CC(=O)Nc1ccc(NC(C)=O)cc1)C(=O)/C=C/c1cn(-c2ccccc2)nc1-c1ccc(C)cc1 | 10* | 2 | 0 | 5 | -4 | -8
CC1CCN(c2cc(N3CCOCC3)c([N+](=O)[O-])cc2F)CC1 | 3 | 16 | -1 | 2 | 1 | 0
CC(=O)c1cccc(NC(=O)/C=C/c2ccc(S(=O)(=O)N3CCOCC3)cc2)c1 | 5 | 6 | -2 | -4 | x | 2
Cc1ccc(Cn2c(=O)c3cccnc3n(CC(=O)Nc3cccc(C(F)(F)F)c3)c2=O)cc1 | 23* | 3 | -1 | x | -6 | 7
CCOC(=O)CSc1cc(C)c(C#N)c2nc3ccccc3n12 | -3 | 25 | 2 | 4 | -3 | 14
CNC(C)C#Cc1ccc2c(=O)c3cc(C)c(C)cc3oc2c1 (stereo not given) | -16 | 2 | 4 | 69* | -4 | 6
CC(=O)c1cccc(OCc2cc(C(=O)N(C)Cc3cnccn3)no2)c1 | -1 | 14 | 3 | x | 3 | -4
COC(=O)c1cccc(NC(=S)NCCC2=CCCCC2)c1 | -8 | -7 | -1 | 2 | 55* | 1
O=C(c1ccncc1)N1C[C@@H]2[C@H](c3ccccc31)[C@H](CO)N2C(=O)c1ccccn1 | x | x | x | 0 | x | x
COc1ccc(/C=N/NC(=O)c2[nH]c3ccc(Br)cc3c2-c2ccccc2)c(C(=O)O)c1OC | -2 | -7 | -2 | 5 | 2 | 14
CCOc1ccc(NC(=O)Nc2ccc3c(c2)nnn3C)cc1 | 16* | -2 | -1 | 13 | 4 | 2
Brc1ccc(OCCCOc2cccc3cccnc23)cc1 | -4 | 2 | -2 | 72* | 0 | 0
CC(=O)c1ccc(OCc2cc(C(=O)N(C)Cc3cc(C)no3)no2)cc1 | 3 | 9 | 4 | 62* | -5 | 2
O=C1c2ccccc2CCCC12N=NCC2c1cccc2ccccc12 (stereo not given) | 0 | -4 | -5 | -1 | -10 | -8
